Assay results as given in the supplement of paper PMC6555819.

The sequences below were run on PPARg DBDmut IVT, anti-PPARg (DBD mutation: PPARg1 K132A/R137A, NR concentration 270 nM) (assay: PBM binding z-score (relative to random genomic background probes); higher = stronger binding; sequences stand for … in GC…GCGATTGACAGCGTAGAATGAAGG).
Procedure, shortened: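 Probes were double-stranded and carried 34-nt variable regions with direct-repeat seeds, single-nucleotide variants, half-site ablations and random human genomic background sequences, printed on custom Agilent 4×180K protein-binding microarrays. Arrays were incubated 1 h with ligand-free nuclear receptor dimers in PBS pH 7.4, 2% milk, 0.02% Triton X-100, 1 mM DTT, 0.2 mg/mL BSA and 0.4 mg/ml salmon testes DNA. Antibodies against each partner (one per run) detected binding, and scanned fluorescence was regression-normalized. Binding z-scores use the random background probes as reference.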

| Sequence | PBM binding z-score |
| --- | --- |
| TCTCGGAGGACAGGAAGGTCAGAGCTTTCCAGAG | -1.7 |
| ACTATTAGTTGACTTACGGCAACCGATACGACGC | 1.35 |
| CCGGACAGGTGAAAGGTAACTCAGTCTGGTACGC | -0.876 |
| ATCGAAAGGTCGAAGTGAGTATAGAGAAAGGGAA | 1.1 |
| ATATGTAGGTTATCGGCTCATTCAGTTTGCGCAT | 1.66 |
| CCTTCTGGGCCACGAAAGGTCATTGATTCAGTGA | 2.08 |
| CAAACTAGGTCAAGCTCAAAGTCGGTTTGTGCCA | 1.47 |
| TTACCAAGGTGAAAGGTAGTTGATGCACGCCTTG | 0.152 |
| CCAACTGGGCCACGAAAGGTCATTGATTCAGTGA | -0.318 |
| AGAATGAGGTTATACGTAGATCAGGCAAGAAAGT | 0.362 |
| CAAACCAGGTCAAGGTCAAAGTCGGTTTGTGCCA | 2.41 |
| TCATATAGGTAAACAGGTGAAAGTCCGTAAGTTA | 0.871 |
| CGAACGAGAGCATGAGTTGATAGCAAATGCCGAT | -0.174 |
| ACTTACGGGTCAACGAGGTTATGGCACGCGTATA | 0.297 |
| ATCGACAGGTCGACGAGGTGAGTATACACCGTTT | 0.384 |
| CAAACTAGGTCACAGAGGTCAAAGTCCGTGCGTA | 1.15 |
| CCTACTGGGCCAAAGGTCAATGATTCCAATGCTC | 1.78 |
| GCTGCTAGGTCAAATGATGGTCAGCTAAAGCTCG | -0.751 |
| AGAATGAGTTTATACGTAGATCAGGGAAGAAAGT | 0.612 |
| TGAATGAGGGTATAAGATCAGGGAACGTTGCAAA | 0.423 |

| Sequence | PBM binding z-score |
| --- | --- |
| CCTCGGAGGACAACAGGAGGTCAGTGCTGCCAGA | -1.78 |
| TAGCCTAGGTCAGATCGGGCCAGTATGCGCTATA | -0.549 |
| CCTTTCGGGTCAAGGTTATAGCACGGGTGGTACG | 0.648 |
| GGAACGAGGGCAAAGCTGATAGCATCTGTCGACG | -0.247 |
| TAGCCTAGGTCATTGGGGCAGTATAGTACGCATC | 0.251 |
| ATCTCTAGGTAAGAGTCAGTTCAGTGAAGAACGC | 0.902 |
| AGAATGAGGTTAAGATCAGGCAAACAGAATACAT | 0.64 |
| TTACGAAGGTGAAGGTCGTTGATCCCTCTGTAGA | -0.332 |
| AGAATTAGGTTATTAAGATCAGGGAATTGCGGTC | 1.27 |
| GGAACGAGGGCATTCCAGTTGATAGCATGGCGAT | -0.74 |
| TCTTGTAGTTCAAAGGTTAAGAAAGCCGAAGCCT | 1.99 |
| AATACAGGGTCACTAGGCCAGCGTAGGTACGAAT | 1 |
| CCTACTGGGCCATCAGCTCATTGATATCAACGTT | -0.205 |
| TAGCCTAGGTCATTCAGGGGCCAGTATTGAAAGC | -0.0243 |
| TCTTGTAGATCAAAGGTTAGGAAAGCCGAAGCCT | 0.103 |
| GCGACTGAGGCATCAGCAGGTTACCATAACTTAA | -0.218 |
| ACACCAAGGTGATCGTGAGGTCGTTGATACTAAC | 0.153 |
| TAGCCTAGGTCATGGGCCAGTCTACCACGCGAAC | 0.137 |
| CGGCAAAGTTCAACTAAGGTAACGTAAAGCACGC | -0.173 |
| CGTCCAAGGTCAGAAAGGTCAGTGAATGCCGAGT | -0.0818 |
